High-throughput results (PubChem)
AI-2 QS mod = modulates the Vibrio harveyi AI-2 quorum sensing system. Vibrio harveyi JMH597 AI-2 luminescence/OD600 ratio, 9 h; stronger effect = lower value; strain lacks LuxN and CqsS sensors; 0 = neutral-control median. activity change, % at 7.5 µM. hit rate 0.4% among 300,000; in the data active = activity change below about -75%, passing the limit was not always enough;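 note: luminescence divided by OD600 gain over 9 h not by final OD600 alone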
GAA850 FXN act = increases GAA850 frataxin promoter reporter activity | HEK293 lucGAA850 FXN promoter luciferase reporter, 24 h; percent of 10 µM SAHA response | activation, % at 6 µM | hit rate 0.56% among 360,000 | AID 540364;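 active = activation above the average of all compounds screened plus 3 SD, cutoff fixed separately per campaign, cut at about 7.5% in these data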
SMARCA2 act = activators of SMARCA2 function; activation, % at 9.1 µM; MG213 cells, MMTV-luciferase reporter, dexamethasone, overnight; AID 652017; hit rate 1% among 370,000; in the data active = activation above about 7.8%
PG9 binder = binds the HIV-1 gp120 antibody PG9; hit rate 0.43% among 360,000; TR-FRET gp120-PG9 antibody binding; inhibition, % at 6.7 µM; in the data active = inhibition above about 8.5%
HSP90 refold inh = blocks HSP90-mediated luciferase refolding in reticulocyte lysate | AID 1789 | inhibition, % at 5.6 µM | Rabbit reticulocyte lysate, luciferase refolding luminescence, 3 h | hit rate 0.91% among 290,000;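 active = inhibition above the screen-wide mean plus 3 SD, computed separately per campaign, cut at about 16% in these data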;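 note: inhibitors lower the luminescence because luciferase stays unfolded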
HSF1 inh = HSF1 inhibition; NIH3T3-HGL HSE-luciferase, MG132-induced, luminescence 8 h; stronger effect = lower value; AID 2098; activity change, negative = inhibition, % at 7.5 µM (by protocol); hit rate 0.77% among 300,000;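 active = more than half of replicate wells show activity change below -50%, luminescence cut by over half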;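 note: luciferase reports HSF-1 transcriptional activity via heat shock element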
PG9 bind confirm = PG9 antibody binding, confirmed. shares compounds with PG9 binder. TR-FRET PG9 antibody binding, biochemical. inhibition, % at 6.7 µM. hit rate 90% among 1,500. AID 651571; in the data active = inhibition above about 9%
PGV04 counter = binds control antibody PGV04 in PG9 binder counter-screen; shares compounds with PG9 binder; TR-FRET PGV04 antibody-gp120 binding, biochemical; inhibition, % at 6.7 µM; hit rate 95% among 1,500; AID 651604; in the data active = inhibition above about 9.5%
PG9 binder DR = small molecules binding HIV-1 gp120 antibody PG9. shares compounds with PG9 binder. TR-FRET PG9 antibody-gp120 binding inhibition. IC50, µM. 95 tested, under 10 active. AID 651848; in the data active = IC50 below about 10 µM
PGV04 DR counter = counter-screen for PG9 binders: binding to control antibody PGV04; shares compounds with PG9 binder; TR-FRET binding to control antibody PGV04; IC50, µM; hit rate 20% among 95
PG126 binding DR = binds control antibody PG126 in PG9 counter-screen; shares compounds with PG9 binder; TR-FRET binding to antibody PG126, counterscreen; IC50, µM; hit rate 20% among 95
A number is an active result; . = inactive; / = no result shown. Rows were chosen to be rich in hits. Some 3.4% of all compounds tested hit in one or more screens of this group. Cut-off read from the data, not from the text of the source, unless noted: active = IC50 below about 9 µM; inactive = the rest.

SMILES	AI-2 QS mod	GAA850 FXN act	SMARCA2 act	PG9 binder	HSP90 refold inh	HSF1 inh	PG9 bind confirm	PGV04 counter	others
O=C(CCc1ccccc1)Nc1nc2ccc(S(=O)(=O)N3CCOCC3)cc2s1	.	.	.	12	.	.	22	31
O=C(O)C(=O)/C(=C\c1ccccc1)c1ccc2ccccc2n1	.	.	.	.	.	.	/	/
Fc1cccc(-c2n[nH]c(=S)n2-c2ccccc2)c1	.	.	.	15	.	.	.	9.5
Cc1cc(NC(=O)CSc2nc(-c3ccccc3)c(C#N)c(=O)[nH]2)no1	.	.	.	17.8	.	.	28.2	34.8
CCN(CC(=O)Nc1ccc(NC(C)=O)cc1)C(=O)CSc1ncnc2sc(C)c(C)c12	.	.	.	11	/	.	.	24
C=C1C(=O)[C@]23C[C@H]1CC[C@H]2[C@]1(C)[C@@H](OC(C)=O)CC[C@@](C)(C(=O)OC)[C@H]1C[C@@H]3OC(C)=O	/	/	.	.	/	/	/	/
N#Cc1c(-c2ccncc2)cc(-c2ccc(F)cc2)nc1N	.	.	.	33	.	.	8.9	26
CCOc1ccc(Nc2nc3ccccc3c(=O)s2)cc1	.	.	.	17	.	.	18	20
COC(=O)C1CN(CCc2ccccc2)CCS(=O)(=O)N1Cc1ccccc1F (configuration not stated)	/	/	.	/	/	/	/	/
CSc1nc(SC(C)C(=O)O)c2c3c(sc2n1)COC(C)(C)C3 (configuration not stated)	.	.	.	9.0	.	.	21	30
COc1ccc(OCC2CN(Cc3ccccc3)S(=O)(=O)CCO2)cc1 (configuration not stated)	/	/	.	.	/	/	/	/
Cc1c(Cl)c(-c2n[nH]c(=S)n2-c2ccc(F)cc2)nn1C	.	.	.	10	.	.	12	11	PG9 binder DR=.;PGV04 DR counter=.;PG126 binding DR=.
CCN(CC)CCN1C(=O)C(O)=C(C(=O)c2cc3cccc(OC)c3o2)C1c1ccc(F)cc1 (configuration not stated)	.	.	.	14	.	.	30	37
CCOc1ccccc1NC(=O)c1cc2c(C)nn(-c3ccccc3)c2s1	/	/	.	/	/	/	/	/
Cc1ccccc1S(=O)(=O)N1CCCc2nc(C)c(C)cc21	/	/	.	.	/	/	/	/
CCSc1nnc(NC(=O)c2ccc(Br)s2)s1	.	.	.	.	.	.	/	/
Cc1ccc(C(=O)N/N=C/c2ccc3c(c2)OCO3)o1	.	.	.	.	.	.	/	/
Fc1ccc2nc(Nc3nc4c(F)cccc4s3)sc2c1	.	.	.	11	.	.	14	21
CC1(C)Oc2ccc3ccc(=O)oc3c2C(N2CCCCC2)C1O (configuration not stated)	.	.	.	11	.	.	.	9.2
O=C(COC(=O)c1ccc2ccccc2c1)Nc1ncc(C(F)(F)F)cc1Cl	.	.	.	15	.	.	18	27
CCOC(=O)N[C@H](C(=O)N1CCC[C@H]1C(=O)NC1CCCC1)C1CCCCC1	/	/	.	.	/	/	/	/
CC(C)Oc1ccc(C2CC(=O)N(c3ccc(C(=O)O)cc3)C2=O)cc1 (configuration not stated)	.	.	.	.	.	.	/	/
COC(=O)C[C@@H]1CC[C@@H]2[C@@H](COc3ccc(NC(=O)Nc4ccc(F)cc4)cc3C(=O)N2C)O1	/	/	.	/	/	/	/	/
Cc1ccc(-c2c3c([nH]c(=S)c2C#N)CCCC3)o1	.	.	.	16.1	.	.	8.7	.	PG9 binder DR=.;PGV04 DR counter=.;PG126 binding DR=.
O=C(C1=C(O)C(=O)N(CCN2CCOCC2)C1c1cccc(F)c1)c1cc2ccccc2o1 (configuration not stated)	.	.	.	24	.	.	34	45
SMILES	AI-2 QS mod	GAA850 FXN act	SMARCA2 act	PG9 binder	HSP90 refold inh	HSF1 inh	PG9 bind confirm	PGV04 counter	others
CC(=O)N1CCc2cc(S(=O)(=O)NC3CCN(C(=O)C(C)(C)C)CC3)ccc21	/	/	.	/	/	/	/	/
CC(C)Oc1cccc(-c2cc(C(=O)NN3CCOCC3)c3ccccc3n2)c1	.	.	.	.	.	.	/	/
CC(=O)c1ccc2c(c1)N(Cc1ccccc1Cl)C(=O)C(C)S2 (configuration not stated)	/	.	.	.	/	/	/	/
COc1cccc(CNC(=O)Cn2c(=O)c3cccn3c3ccccc32)c1	.	.	.	19	.	-86	24	44
Cc1ccc2cc(CN(C(=O)c3cccs3)c3ccccc3)c(=O)[nH]c2c1	.	.	.	14	.	.	21	33
COc1cc(/C=C2/CC/C(=C/c3ccc(O)c(OC)c3)C2=O)ccc1O	.	.	.	.	.	.	/	/
Cc1ccc(OCCC(=O)OCC(=O)c2ccc3c(c2)NC(=O)CO3)cc1	/	.	.	26.6	/	/	19.6	37.8
CCOC(=O)c1nn(-c2ccc(Cl)cc2)c2nc(CC)c(C#N)c(=O)n12	.	.	.	16.4	.	.	20.5	25.0
CCN(CC)C(=O)CC[C@H]1CC[C@]2(CCCN(C(=O)c3cccnc3)C2)O1	/	/	.	/	/	/	/	/
COc1ccccc1CN1CCCC(C(=O)N(C)Cc2ccccc2)C1 (configuration not stated)	.	.	.	.	.	.	/	/
Cc1nn(-c2ccccc2)c2sc(C(=O)NNC(=O)COc3cccc4ccccc34)cc12	.	.	.	10	.	.	11	20
O=S1(=O)c2ccc(N3CCSCC3)cc2Oc2ccccc2CN1Cc1cn(Cc2ccc(Cl)cc2)nn1	/	/	.	/	/	/	/	/
Cc1cc(NC2C3CC4CC(C3)CC2C4)n2nnnc2n1 (configuration not stated)	.	.	.	24	.	.	29	39
Brc1ccccc1C1Cc2nnccc2CN1 (configuration not stated)	/	/	.	.	/	/	/	/
